JMJD2E inh – JMJD2E (human) inhibition; B2RXH2; 230,000 compounds, 1.6% hits; AID 2147; Potency, µM (top dose mostly 57.1 µM), for the others: at the highest dose activity change, negative = inhibition, most hits filed as inhibitors; JMJD2E catalytic domain, FDH-coupled NADH fluorescence (FDH is formaldehyde dehydrogenase);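 further: 0% = wells with enzyme and -100% = buffer wells without enzyme; nearly all actives have a fitted effect of over 50% in size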
RECQ1 inh – inhibitors of human RECQ1 DNA helicase; P46063; Potency, µM (top dose mostly 57.3 µM), for inactives: top-dose activity, negative = inhibition, most hits filed as inhibitors; 240,000 compounds, 0.54% hits; RECQ1 DNA unwinding, red fluorescence kinetic read;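 further: plate controls were vehicle for no effect and no enzyme for full effect; nearly all actives have a fitted effect of over 30% in size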
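50 nM RECQ1T1 preincubated 15 min with compound in Tris pH 8.0 buffer with MgCl2, DTT, Tween-20 and 2.5 ug/ml poly(dI-dC); started with 200 nM TAMRA/BHQ-2 forked duplex and 2 mM ATP. Unwinding read as fluorescence (525/598 nm), two reads 2 h apart.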
L3MBTL1 inh – L3MBTL1 (human) inhibition; 230,000 compounds, 0.66% hits; AlphaScreen L3MBTL1–H3K9me1 peptide binding; AID 485360; Q9Y468; Potency, µM (series often up to 57.1 µM), without a hit: at the top dose activity, negative = inhibition, hits mostly inhibitors; further: nearly all actives have a fitted effect of over 60% in size
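L3MBTL1 (50 nM) pre-complexed 30 min with biotinylated H3(1-15)K9me1 peptide (75 nM), then compounds added for 30 min at room temperature; AlphaScreen streptavidin donor/nickel chelate acceptor beads (10 ug/mL final) read after 30 min dark incubation.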
APEX1 inh – APE1 (human) endonuclease inhibition; P27695; recombinant APE1, TAMRA/BHQ-2 abasic DNA cleavage fluorescence; Potency, µM (highest dose often 65.8 µM), for inactives: top-dose activity change, negative = inhibition, hits mostly inhibitors; 350,000 compounds, 0.35% hits; AID 2517;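 further: plate controls were vehicle for no effect and reference inhibitor for full effect; nearly all actives have a fitted effect of over 55% in size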
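APE1 at 0.75 nM final was preincubated with compound 15 min at room temperature, then 50 nM double-stranded THF abasic-site substrate (5'-TAMRA/3'-BHQ-2) was added. Fluorescence (ex 525/em 598 nm) was read kinetically; third-minus-first read gave activity.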
BLM helicase inh – Bloom syndrome helicase (human) inhibition. P54132. Potency, µM (highest dose often 56.1 µM), inactives show at the top dose activity change, negative = inhibition, most hits filed as inhibitors. 350,000 compounds, 0.2% hits. AID 2528. recombinant BLM DNA unwinding, fluorescence dequenching;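 further: plate controls were vehicle for no effect and no enzyme for full effect; nearly all actives have a fitted effect of over 35% in size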
* = called active by the depositor; i = inactive; ? = inconclusive; / = no result given; [ ] = another dose, or the depositor's remark. Shown is part of a subset that was picked to be rich in hits. Unless noted, the call rests on the fitted dose curve; in most records, active means well fitted curve in the direction sought with a large enough effect; inconclusive means small, poorly fitted or top-dose-only effect, or another doubt; inactive means no such curve, though single readings can be large; an effect the other way counts as inactive or inconclusive. Unless noted, on the % scale 0 is the no-effect control and ±100 the full control effect; potency means the concentration at half of the fitted maximal effect.

SMILES | JMJD2E inh | RECQ1 inh | L3MBTL1 inh | APEX1 inh | BLM helicase inh
COc1cc(C(=O)NCCC(C)C)c([N+](=O)[O-])cc1OC | -12% | -8% | 6% | -3% | -1%
COCCCn1c(=O)/c(=C\c2ccc(OC(F)F)c(OC)c2)s/c1=C(/C#N)C(=O)NCCOC | 4% | 12% | 15% | 14% | -3%
CC(C)(S)[C@@H](N)C(=O)O | 2.2µM* | -6% | 3% | 12% | 6%
CS(=O)(=O)N1N=C(c2ccco2)CC1c1ccco1 (centres undefined) | / | / | ? | 32% | -18%
COc1ccc(NC(=O)c2cc(C)nc3ccccc23)cc1S(=O)(=O)N1CCOCC1 | / | / | 5% | 31% | /
CCOc1ccc(NC2=C(OC)C(=O)c3ccccc3C2=O)cc1 | 14µM* | 1% | 25µM* | ? | -15%
CC(=C/C(=O)O)/C=C/c1ccc(Cl)o1 | ? | -3% | 10µM* | -3% | 85%
CCOC(=O)c1cnc(-n2cc(C)cn2)nc1NCc1ccc2c(c1)OCO2 | 1% | 1% | -6% | ? | -1%
COc1cc(C2CC(=O)N3CN(c4ccccc4C)CSC3=C2C#N)cc(OC)c1OC (centres undefined) | 11µM* | -4% | -11% | 16% | -11%
COc1ccc(Br)cc1/C=N/N1C(=O)CSC1=S | / | / | / | -7% | -3%
CC1=NN(c2ccccc2)C(=O)/C1=C/C=C/c1ccccc1 | -3% | -7% | ? | -1% | -11%
CCN(CC)C(=O)Oc1ccc(Cl)c2cccnc12 | ? | i | 7% | 4% | 1%
O=C(C[n+]1cccc(CO)c1)Nc1nc2ccccc2s1 | 10µM* | i | -3% | 0% | 6%
COc1ccc(NCc2ccc([N+](=O)[O-])s2)cc1 | ? | -5% | ? | 32µM* | -6%
O=C(O)c1ccc(CNCc2cccc(Cl)c2Cl)cc1 | 2% | i | / | 0% | 2%
Clc1cc2cccnc2c2ncccc12 | / | / | 10µM* | -18% | /
O=C1/C(=C/c2ccco2)CCc2ccccc21 | -4% | 10% | ? | -5% | -4%
C/C(=N\N1C(=O)c2ccccc2NC1c1ccco1)c1ccccc1O (centres undefined) | 22µM* | -6% | 2%[11.4 µM] | 0% | -8%
CCc1ccc(Nc2nnc(SCC(=O)NC(=O)CN3CCCC3=O)s2)cc1 | / | / | -8% | 13µM* | /
COc1ccc(NC(=S)Nc2cccc3cnccc23)cc1 | -24% | 7% | -10% | -2% | -14%
Cc1cccc(NC(=O)CNC(=O)Cn2ncc(Cl)c(Cl)c2=O)c1C | / | / | 32µM* | ? | /
O=C(Cc1ccc(Cl)c(Cl)c1)NC1CCCCCC1 | / | / | / | 4% | -4%
NNc1ccc(Cc2ccc(Cl)cc2Cl)nn1 | ? | -2% | 13µM* | -7% | -4%
O=C(O)CC12CC3CC(C1)CC(n1ncc(NCc4ccc5c(c4)OCO5)c(Cl)c1=O)(C3)C2 | 2% | 40µM* | / | -9% | -3%
O=C(N/N=C/c1ccc(O)cc1O)C(=O)N/N=C/c1ccc(O)cc1O | / | / | 0.71µM* | -22% | -10%
SMILES | JMJD2E inh | RECQ1 inh | L3MBTL1 inh | APEX1 inh | BLM helicase inh
Cn1c(SCC(=O)N/N=C/c2ccc([N+](=O)[O-])s2)nnc1-c1ccc(Cl)cc1 | 0% | -5% | -19% | -4% | -1%
O=C(Nc1cccc2ncccc12)C(c1ccccc1)c1ccccc1 | ? | i | 1% | -1% | -10%
Cc1ccc(N=c2ssnc2Cl)cc1 | 11µM* | -5% | -4% | 2% | -2%
O=c1[nH]c(/C=C\c2cccc(O)c2)nc(O)c1[N+](=O)[O-] | / | / | 3% | -7% | 5%
O=C(C1COc2ccccc2O1)N1CCCC1 (centres undefined) | 4% | -4% | / | 1% | -4%
O=[N+]([O-])c1cc(Cl)c(O)c2ncccc12 | ? | -1% | / | ? | -4%
Cc1ccc2[nH]c3c(=O)n(CCc4cnc[nH]4)cnc3c2c1 | ? | 3% | 0% | -8% | 2%
CC(=O)N1CCN(CC(O)Cn2c3ccccc3c3ccccc32)CC1 (centres undefined) | / | / | 1% | 16% | 3%
O=C(Nc1ccccc1C(F)(F)F)C1CCN(S(=O)(=O)Cc2ccccc2)CC1 | / | / | / | / | -4%
S=C(Nc1ccc(Cl)cc1)c1nc2ccccc2[nH]1 | ? | -9% | ? | -7% | 2%
COc1cc(/C=C2\C(=O)N(c3ccccc3)N=C2C)ccc1Oc1ccc([N+](=O)[O-])cc1[N+](=O)[O-] | ? | -7% | -22% | ? | -18%
O=C1C=C(c2ccc3cc[nH]c3c2)C[C@@H](c2ccc3c(c2)OCO3)C1 | / | / | 32µM* | 12µM* | /
CCOC(=O)C1=C(CS(=O)(=O)c2ccc(F)c(C)c2)NC(=O)NC1c1ccc(O)c(O)c1 (centres undefined) | 14µM* | -26% | -7% | -10% | -12%
O=C1/C(=C\c2ccc(O)c(O)c2)C(c2ccccc2)=NN1c1ccccc1 | 14µM* | ? | 14µM* | ? | ?
CCc1ccc(CNC(=O)c2cc3cc(S(=O)(=O)N4CCCCC4)ccc3n2C)cc1 | / | / | / | / | -9%
Cc1cc(C)c2c(c1)NC(=O)C2(O)c1c[nH]c2ccccc12 (centres undefined) | / | / | / | / | -5%
Fc1ccc(NC(=S)Nc2cccc3cnccc23)cc1 | -14% | i | -17% | -8% | 22µM*
CCOC(=O)N1CCN(c2cc(NCCC(=O)O)c3c4c(onc24)-c2ccccc2C3=O)CC1 | -23% | ? | 8.9µM* | ? | -22%
Cc1nnc(N/N=C/c2ccccc2F)n1N | / | / | / | -7% | 0%
CN1C(=O)C(CC(=O)O)S/C1=N\N=C\c1ccc(O)cc1O (centres undefined) | 25µM* | -5% | -11% | 2% | -2%
CCCN1CCN(CC(=O)Nc2nnc(C)s2)CC1 | / | / | / | -4% | -1%
COc1cc(/C=N/NC(=S)NC2CC3C=CC2C3)cc(OC)c1OC (centres undefined) | -14% | -7% | -18% | -4% | -10%
Cc1cc2cc(CNC(=O)c3ccc(S(=O)(=O)N4CCCCC4)cc3)ccc2n1C | ? | 4% | / | -2% | -1%
Cc1[nH][nH]c(=O)c1C(c1ccc(-c2cccc(C(=O)O)c2)o1)c1c(C)[nH][nH]c1=O | 26% | ? | 25µM* | 18µM* | -1%
O=C1NCCCC1C(=O)N/N=C/c1cc([N+](=O)[O-])ccc1O (centres undefined) | 10µM* | 2% | -8% | 23% | 1%
CN(C)CCCNc1c2ccccc2nc2ccccc12 | / | / | / | 9.5µM* | 169%
COc1cc(/C=N/N=C2/C(=O)Nc3ccccc32)ccc1O | -3% | 3% | -7% | 11% | -10%
CN(C)c1cccc2c1C(=O)c1ccccc1C2=O | -2% | -5% | 25µM* | -6% | -5%
CC1=C(C(=O)Nc2ccccc2)C(c2ccc[nH]2)n2ncnc2N1 (centres undefined) | / | / | 1.6µM* | -39% | -30%
Cc1ccc(C(=O)Oc2ccc(C(=O)COC(=O)C3CC(=O)N(Cc4ccco4)C3)cc2)cc1 (centres undefined) | 7% | -29% | ? | 32µM* | -28%

Screening data as filed in PubChem.
